Compounds without any hit were thinned out: in the full panel of roughly 83,000, 20% have a hit.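 Values shown are percent growth following 48 h exposure of cells in 96-well plates to a single concentration of compound; below 10 was considered active.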 Unmarked numbers belong to inactive results. Activity calls are given as the source filed them.

What all share (assay): NCI-60 one-dose screen, 48 h (100 = growth as untreated, 0 = no growth, -100 = all killed)
For one experiment, the system named is HCT-15 colon. Particulars: 10 µM unless noted.
A further experiment deals with HT29 colon. Particulars: 10 µM unless noted.
Another experiment relates to SNB-19 CNS. The note with it: 10 µM unless noted.
In another experiment the test system is U251 CNS. Particulars: 10 µM unless noted.
The subject of another experiment is PC-3 prostate. Particulars: 10 µM unless noted.
A further experiment concerns SK-MEL-5 melanoma. Particulars: 10 µM unless noted.
The next experiment relates to UACC-62 melanoma. Particulars: 10 µM unless noted.
A further experiment concerns LOX IMVI melanoma. The note with it: 10 µM unless noted.
The subject of a further experiment is SK-MEL-28 melanoma. Particulars: 10 µM unless noted.
The subject of a further experiment is SK-MEL-2 melanoma. Particulars: 10 µM unless noted.
Another experiment has as its system EKVX NSCLC. Particulars: 10 µM unless noted.
The test system of another experiment is SN12C renal. Particulars: 10 µM unless noted.
Another experiment concerns UO-31 renal. The note with it: 10 µM unless noted.
In a further experiment the test system is TK-10 renal. The note with it: 10 µM unless noted.
For the next experiment, the system named is ACHN renal. The note with it: 10 µM unless noted.
The subject of another experiment is CAKI-1 renal. The note with it: 10 µM.
A further experiment relates to A498 renal. The note with it: 10 µM unless noted.
Another experiment has as its system CCRF-CEM leukemia. The note with it: 10 µM unless noted.
The test system of another experiment is MOLT-4 leukemia. The note with it: 10 µM unless noted.
In a further experiment the test system is SNB-75 CNS. Particulars: 10 µM unless noted.

Take `NC(=O)c1c(NC(=O)c2cccc(OC(F)(F)F)c2)sc2c1CCC(=O)C2`: the growth with HCT-15 colon is 19.2%; in the experiment with HT29 colon, 40.3%; in the experiment with SNB-19 CNS, 43.1%; in the experiment with U251 CNS, 28.7%; in the experiment with PC-3 prostate it was 21.3%; in the experiment on SK-MEL-5 melanoma, 95.4%. In addition, the growth with UACC-62 melanoma is 60.7%; in the experiment with LOX IMVI melanoma it was 28.5%; in the experiment with SK-MEL-28 melanoma, 82.6%; in the experiment on SK-MEL-2 melanoma, 105%; in the experiment on EKVX NSCLC, 68.7%; in the experiment on SN12C renal, 59.5%. Moreover, the growth was 30.1% in the experiment with UO-31 renal; 73.3% in the experiment with TK-10 renal; 20.2% in the experiment on ACHN renal; 45.7% in the experiment with CAKI-1 renal; 88.3% with A498 renal; 8.53% (active) in the experiment with CCRF-CEM leukemia. Also, the growth in the experiment with MOLT-4 leukemia was 44.4%.
As to `Cc1ccc(NC(=O)c2ccc(CN3CCN(C)CC3)c(C(F)(F)F)c2)cc1Oc1ccc(-c2[nH]nc3ncnc(N)c23)cc1`, the growth was 28.8% with HCT-15 colon; -8.89% (active) in the experiment on HT29 colon; 99.2% in the experiment on SNB-19 CNS; -27.7% (active) with U251 CNS; 78.7% in the experiment with PC-3 prostate; 73% in the experiment on SK-MEL-5 melanoma. The growth in the experiment on UACC-62 melanoma is 82.6%; in the experiment with LOX IMVI melanoma, -85.3% (active); in the experiment on SK-MEL-28 melanoma it was 68.6%; with SK-MEL-2 melanoma it was 84.1%; with EKVX NSCLC, 109%; in the experiment on SN12C renal, 80.7%. For the same molecule, the growth is 83% with UO-31 renal; 119% in the experiment with TK-10 renal; 83% in the experiment on ACHN renal; 92.1% in the experiment with CAKI-1 renal; 113% in the experiment on A498 renal; 8.05% (active) in the experiment with CCRF-CEM leukemia. Besides, the growth with MOLT-4 leukemia was 43%.
With `COc1ccc(Oc2ccc(C3CC(c4cc(OC)c(OC)c(OC)c4)=NN3C(C)=O)cc2)cc1` (centres undefined), the growth with HCT-15 colon was 18.5%; with HT29 colon it was 31.7%; in the experiment with SNB-19 CNS it was 30.8%; in the experiment with U251 CNS it was 24.9%; in the experiment on PC-3 prostate, 18.3%; in the experiment with SK-MEL-5 melanoma, 1.54% (active). Further, the growth in the experiment with UACC-62 melanoma is 28.9%; in the experiment on LOX IMVI melanoma it was 35.8%; with SK-MEL-28 melanoma, 43.3%; with SK-MEL-2 melanoma it was 49%; in the experiment with EKVX NSCLC, 25.4%; in the experiment on SN12C renal, 22.3%. Further, the growth with UO-31 renal was 10.1%; in the experiment with TK-10 renal it was 20%; in the experiment on ACHN renal, 20.8%; in the experiment on CAKI-1 renal, 36.1%; with A498 renal, 29.5%; in the experiment on CCRF-CEM leukemia it was 37.7%. Besides, in the experiment with MOLT-4 leukemia, the growth is 14.2%.
As to `Cc1ccccc1NC1CC(=O)N(c2ccc(Cl)cc2Cl)C1=O` (centres undefined), the growth in the experiment on HCT-15 colon was 101%; in the experiment with HT29 colon, 104%; in the experiment with SNB-75 CNS, 90.9%; in the experiment on SNB-19 CNS, 95.6%; in the experiment with U251 CNS it was 99.5%; in the experiment on SK-MEL-5 melanoma, 94.4%. Further, the growth in the experiment on UACC-62 melanoma is 99.8%; with SK-MEL-28 melanoma, 105%; in the experiment with EKVX NSCLC it was 96.7%; in the experiment on SN12C renal, 103%; in the experiment on UO-31 renal, 92.3%; in the experiment on TK-10 renal it was 99.3%. In addition, the growth was 104% in the experiment on ACHN renal, 89.9% in the experiment with CAKI-1 renal, 112% with CCRF-CEM leukemia and 117% with MOLT-4 leukemia.
As to `CS(=O)(=O)c1nccc(-c2c(-c3ccc(F)c(OCCc4ccc(F)cc4)c3)nc3sccn23)n1`, the growth in the experiment on HCT-15 colon is -0.659% (active); with HT29 colon it was 7.43% (active); in the experiment with SNB-75 CNS, 67.8%; in the experiment on SNB-19 CNS, 0.358% (active); with U251 CNS it was 71.4%; in the experiment on SK-MEL-5 melanoma, 92.1%. Besides, the growth was 51.5% in the experiment with LOX IMVI melanoma; -71.5% (active) with SK-MEL-28 melanoma; -66.3% (active) with EKVX NSCLC; 62.4% with SN12C renal; -51.8% (active) in the experiment with UO-31 renal; 84.8% in the experiment with TK-10 renal. Further, the growth in the experiment with ACHN renal was 45.2%; with CAKI-1 renal, 44.7%; with A498 renal, 29.1%; in the experiment with CCRF-CEM leukemia, 56.4%; in the experiment with MOLT-4 leukemia, 14.4%.
As to `C/C(=C(/C)C1CC1CCN(C(=O)c1ccccn1)S(=O)(=O)c1ccc(C)cc1)C1CCCCC1` (centres undefined), the growth is 91.8% in the experiment on HCT-15 colon; 98.3% in the experiment with HT29 colon; 98.4% with SNB-19 CNS; 103% in the experiment with U251 CNS; 93.4% with PC-3 prostate; 78.6% in the experiment on SK-MEL-5 melanoma. The growth in the experiment with UACC-62 melanoma was 63.6%; in the experiment on LOX IMVI melanoma, 97.8%; in the experiment on SK-MEL-28 melanoma, 97.3%; with SK-MEL-2 melanoma, 101%; in the experiment with EKVX NSCLC, 77.6%; in the experiment on SN12C renal, 98.2%. Further, the growth was 86.4% in the experiment on UO-31 renal; 105% with TK-10 renal; 99.3% in the experiment on ACHN renal; 78.9% in the experiment on CAKI-1 renal; 94.6% in the experiment with A498 renal; 92.5% in the experiment on CCRF-CEM leukemia. For the same molecule, in the experiment with MOLT-4 leukemia, the growth was 88.2%.
On to `COc1ccc(-c2cc(-c3cccc4ccccc34)n3c(n2)nc2ccccc23)cc1OC`, for which the growth was 27.4% in the experiment with HCT-15 colon; 21.5% with HT29 colon; 16.7% with SNB-19 CNS; 20.4% with U251 CNS; 30.8% in the experiment with PC-3 prostate; 17.9% with SK-MEL-5 melanoma. Further, the growth in the experiment with UACC-62 melanoma is 20%; in the experiment with LOX IMVI melanoma, 30.9%; in the experiment with SK-MEL-28 melanoma it was 51.5%; with SK-MEL-2 melanoma, 98.2%; with EKVX NSCLC, 69.2%; with SN12C renal, 10.9%. For the same molecule, the growth was 29.4% with UO-31 renal; 53.1% in the experiment on TK-10 renal; 8.14% (active) with ACHN renal; 17.3% with CAKI-1 renal; 38% in the experiment with A498 renal; 3.68% (active) with CCRF-CEM leukemia. Moreover, in the experiment with MOLT-4 leukemia, the growth is 7.55% (active).
With `CCc1ccc(NC(=O)N[C@@H](Cc2cccc(C)c2)C(=O)N[C@@H]2C(=O)N3CCC[C@H]3C(=O)N3CCCC[C@H]3C(=O)N[C@@H](CO)C(=O)N3C[C@H](C)C[C@H]3C(=O)O[C@H]2C)c(F)c1`, the growth in the experiment on HCT-15 colon was 15.5%; in the experiment on HT29 colon, 33.5%; with SNB-75 CNS, 20.4%; in the experiment on SNB-19 CNS, 28.3%; in the experiment with U251 CNS it was 31.7%; in the experiment with SK-MEL-5 melanoma it was -29.3% (active). Further, the growth in the experiment on UACC-62 melanoma is 25.9%; in the experiment with LOX IMVI melanoma, 32.8%; in the experiment on SK-MEL-28 melanoma it was 38.1%; in the experiment with EKVX NSCLC, 30%; in the experiment on SN12C renal, 22.4%; in the experiment with UO-31 renal, 29.6%. The growth was 32.2% with ACHN renal, 15.5% in the experiment on CAKI-1 renal, 37.2% with CCRF-CEM leukemia and 41.8% with MOLT-4 leukemia.

The values above are taken from PubChem BioAssay (NCI).
